{"source": "PubChem BioAssay AID720711", "about": "(National Center for Advancing Translational Sciences (NCATS), 2013)", "note": "Among all 360,000 compounds or so, about 290 (0.081%) were called active. A call without a number means that no potency is given here. Calls come from the whole dose curve; as a rule, active = well fitted activation curve with a large enough effect; inconclusive = small, poorly fitted or top-dose-only effect; inactive = no such curve, though single readings can be large or run the other way. The full list was thinned out, with actives kept by preference. Potency is the fitted concentration of half-maximal effect."}
{"molecular_target": "Rap guanine nucleotide exchange factor 4 (Homo sapiens) (UniProt Q8WZA2)", "sequence (Q8WZA2 whole entry, looked up)": "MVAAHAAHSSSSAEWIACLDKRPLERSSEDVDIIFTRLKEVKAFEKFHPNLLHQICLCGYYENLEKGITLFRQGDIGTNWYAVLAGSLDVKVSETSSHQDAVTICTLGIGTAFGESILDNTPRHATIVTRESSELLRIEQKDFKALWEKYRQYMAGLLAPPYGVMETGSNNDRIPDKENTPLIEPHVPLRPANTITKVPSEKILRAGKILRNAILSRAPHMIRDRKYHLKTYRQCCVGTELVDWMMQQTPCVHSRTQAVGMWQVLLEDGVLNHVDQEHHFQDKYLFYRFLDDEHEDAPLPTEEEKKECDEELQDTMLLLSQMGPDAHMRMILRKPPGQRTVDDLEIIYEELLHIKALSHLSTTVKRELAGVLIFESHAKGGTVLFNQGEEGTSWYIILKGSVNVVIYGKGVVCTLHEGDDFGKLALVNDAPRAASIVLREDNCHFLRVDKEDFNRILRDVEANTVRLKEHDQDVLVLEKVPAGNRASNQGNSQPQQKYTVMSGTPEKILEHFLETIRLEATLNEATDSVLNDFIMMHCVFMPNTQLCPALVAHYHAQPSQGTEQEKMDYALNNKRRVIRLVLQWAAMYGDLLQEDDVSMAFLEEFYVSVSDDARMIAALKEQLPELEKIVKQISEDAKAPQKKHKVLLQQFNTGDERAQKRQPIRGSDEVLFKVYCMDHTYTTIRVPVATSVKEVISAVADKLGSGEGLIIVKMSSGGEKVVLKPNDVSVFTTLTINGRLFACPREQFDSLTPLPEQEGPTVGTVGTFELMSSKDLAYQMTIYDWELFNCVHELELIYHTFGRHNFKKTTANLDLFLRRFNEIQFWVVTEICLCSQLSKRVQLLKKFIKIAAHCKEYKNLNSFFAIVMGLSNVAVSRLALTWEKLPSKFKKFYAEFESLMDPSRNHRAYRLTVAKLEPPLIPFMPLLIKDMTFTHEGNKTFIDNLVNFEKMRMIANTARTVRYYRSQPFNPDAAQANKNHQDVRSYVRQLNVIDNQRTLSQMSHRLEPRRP", "assay": "qHTS for Agonist of cAMP-regulated guanine nucleotide exchange factor 4 (EPAC2): primary screen; note: nearly all actives have a fitted effect of over 50% in size", "conditions": "biochemical qHTS; Potency: EPAC2 activation; series mostly up to 154 µM", "method_in_brief": "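EPAC2 (100 nM) mixed with Rap1B loaded with BODIPY-GDP (250 nM) plus 50 uM unlabeled GDP; compounds pinned in, 5 min RT, then read every 5 min for 30 min (ex 480, em 540 nm). Normalized to cAMP control.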"}
{"smiles": "Cc1cccc(C2c3[nH]c4ccccc4c3CCN2C(=O)c2cc(-c3cccn3C)n[nH]2)n1", "note": "(centres undefined)", "Potency": "inactive"}
{"smiles": "Cc1ccc(C2(C(F)(F)F)N=C3Sc4cc(C)cc(C)c4N3C(=O)N2)cc1", "note": "(centres undefined)", "Potency": "inactive"}
{"smiles": "CN(Cc1nc2ccccc2c(=O)[nH]1)Cc1cc(=O)oc2ccc3ccccc3c12", "Potency": "inactive"}
{"smiles": "Oc1ccc2ccc3cccc[n+]3c2c1", "Potency": "100 µM (active)"}
{"smiles": "Cc1ccc(-c2nn(-c3ccccc3)cc2/C=C2\\SC(=S)N(CCCCCC(=O)O)C2=O)o1", "Potency": "126 µM (active)"}
{"smiles": "CCCNC(=O)CCc1c(C)nc2c(c(C)nn2-c2ccccc2)c1C", "Potency": "inactive"}
{"smiles": "Cc1ccc(N=C2SCCCN2C(=O)c2cccc(N3C(=O)CCC3=O)c2)cc1Cl", "Potency": "inactive"}
{"smiles": "Cc1occc1-c1nnc(SCC(=O)NC2(C#N)CCCC2)n1C", "Potency": "inactive"}
{"smiles": "CC(C)C[C@H]1CN=C(Nc2ccccc2)N1CC1CCCCC1", "Potency": "inactive"}
{"smiles": "Nc1ccc2nn(-c3ccc(Cl)cc3)nc2c1", "Potency": "inactive"}
{"smiles": "CCCCc1nc2cc(C(=O)N3CCCCC3CCO)ccc2o1", "note": "(centres undefined)", "Potency": "inactive"}
{"smiles": "CC(=O)c1nc(N2C(=O)C3CC=C(C)CC3C2=O)sc1C", "note": "(centres undefined)", "Potency": "inactive"}
{"smiles": "CCN(CC)CCn1c(N)c(S(=O)(=O)c2ccccc2)c2nc3ccccc3nc21", "Potency": "inactive"}
{"smiles": "Cc1ccc(SCC(=O)c2cc(C)c(OC(=S)N(C)C)c(C)c2)cc1", "Potency": "inactive"}
{"smiles": "COc1ccc2c(CC(=O)OCC(=O)NC(N)=O)coc2c1", "Potency": "inactive"}
{"smiles": "C=CCNC(=O)CCCC(=O)NCC=C", "Potency": "inactive"}
{"smiles": "CC1=C(C(=O)N(C(C)C)C(C)C)CC(CC(=O)NCC2CCCCC2)C(=O)N1Cc1ccccc1", "note": "(centres undefined)", "Potency": "inactive"}
{"smiles": "CSc1nnnn1-c1c(C)cc(C)cc1C", "Potency": "inactive"}
{"smiles": "C=CCn1c(N)c(S(=O)(=O)c2cccs2)c2nc3ccccc3nc21", "Potency": "10 µM (active)"}
{"smiles": "COc1cccc(NC(=O)CSc2nnc(Cc3ccc(OC)c(OC)c3)o2)c1", "Potency": "inactive"}
{"smiles": "CCc1cc2c(=O)c(-c3ccon3)c(N)oc2cc1OC", "Potency": "inactive"}
{"smiles": "COc1cccc(N=c2oc3c(C)ncc(CO)c3cc2C(N)=O)c1", "Potency": "inactive"}
{"smiles": "CCCCCCc1cc2cc(-c3nnc(-c4ccccc4)o3)c(=O)oc2cc1O", "Potency": "44.7 µM (active)"}
{"smiles": "CCCNC(=S)NC1CC2CCCC(C1)N2CC(C)C", "note": "(centres undefined)", "Potency": "inactive"}
{"smiles": "O=C(CCCl)Nc1ccc(S(=O)(=O)NCc2ccco2)cc1", "Potency": "inactive"}
{"smiles": "COc1cccc(C2CC(c3cccs3)=NN2C(=O)CSC2=NCCS2)c1OC", "note": "(centres undefined)", "Potency": "inactive"}
{"smiles": "COc1ccc(-n2nc(C(=O)NCC(=O)N3CCC(C(N)=O)CC3)c3ccccc3c2=O)cc1OC", "Potency": "inactive"}
{"smiles": "Nc1nnc(SCCN2C(=O)c3ccccc3S2(=O)=O)s1", "Potency": "inactive"}
{"smiles": "COCc1cc(C(C)=O)ccc1OC", "Potency": "inactive"}
{"smiles": "NC(=O)COc1ccc(NC(=O)c2ccccc2-c2ccccc2)cc1", "Potency": "inactive"}
{"smiles": "CCOc1ccccc1NC(=O)C1CCC(CNc2c(N3CCOCC3)c(=O)c2=O)CC1", "note": "(centres undefined)", "Potency": "inactive"}
{"smiles": "COCCNc1nc2nonc2nc1N(C)Cc1ccc(C)cc1", "Potency": "inactive"}
{"smiles": "Nc1ccccc1/C=N\\N=C/c1ccccc1N", "Potency": "inactive"}
{"smiles": "CSc1cc(C)[nH]c(=O)n1", "Potency": "inactive"}
{"smiles": "COc1ccc(OCC(=O)OCC(=O)Nc2ccc(S(=O)(=O)N3CCCCC3)cc2)cc1", "Potency": "inactive"}
{"smiles": "COc1cc(C)c(Cl)cc1S(=O)(=O)n1ccnc1", "Potency": "inactive"}
{"smiles": "NC(=O)C1CCN(C(=O)c2ccc3c(=O)n(Cc4cccc(Br)c4)c(=S)[nH]c3c2)CC1", "Potency": "inactive"}
{"smiles": "Cc1ccc(CSc2nsc(C)c2C#N)cc1", "Potency": "inactive"}
{"smiles": "CCN(CC)c1ncnc2c1ncn2[C@H]1CN(Cc2cccs2)C[C@@H](CO)O1", "Potency": "inactive"}
{"smiles": "COc1ccc(NC(=O)CCCOc2ccc(C(C)=O)cc2)cc1S(=O)(=O)N1CCCCC1", "Potency": "inactive"}
{"smiles": "COc1ccc(/C=C(\\C#N)C(=O)ONC2=NCCCCC2)cc1", "Potency": "inactive"}
{"smiles": "COC(=O)c1sc(N2CCN(Cc3ccccc3)CC2)nc1N", "Potency": "inactive"}
{"smiles": "Cn1c(=O)[nH]c(=O)c2c1[nH]c(=S)n2Cc1ccccc1", "Potency": "inactive"}
{"smiles": "Cc1ccc(CNC(=O)C2CCN(S(=O)(=O)c3ccc4nc5c(c(C(=O)O)c4c3)CC(C)CC5)CC2)cc1", "note": "(centres undefined)", "Potency": "inactive"}
{"smiles": "COc1ccc(S(=O)(=O)N2CCCC(C(=O)Nc3ccc(NC(=O)c4ccccn4)cc3)C2)cc1", "note": "(centres undefined)", "Potency": "inactive"}
{"smiles": "CCCCn1c(N)c(N(CCC(C)C)C(=O)c2ccc(COc3ccccc3)o2)c(=O)[nH]c1=O", "Potency": "inactive"}
{"smiles": "CCN(CC)C(=O)CSC(Nc1cccc(F)c1)=C(C#N)C#N", "Potency": "inactive"}
{"smiles": "NC1=NOC(=O)C1C1CCCCC1", "note": "(centres undefined)", "Potency": "inactive"}
{"smiles": "Cn1ncc(N2CCN(S(=O)(=O)c3ccc(Br)cc3)CC2)c(Cl)c1=O", "Potency": "inactive"}
{"smiles": "CCCCN(C1CCS(=O)(=O)C1)S(=O)(=O)c1ccc(C(C)C)cc1", "note": "(centres undefined)", "Potency": "inactive"}
{"smiles": "COc1ccccc1CNC(=O)CN1CCC(n2cnc3cc(F)ccc32)CC1", "Potency": "inactive"}
{"smiles": "COC(=O)Cc1csc(/N=C/c2c(O)n(-c3cccc(C(F)(F)F)c3)c(=O)c3ccccc23)n1", "Potency": "inactive"}
{"smiles": "COc1ccc(-c2ocnc2C(=O)Nc2ccc3c(c2)CCC3)cc1", "Potency": "inactive"}
{"smiles": "COCC1CCN(C(=O)C2CCC(=O)N(CC3CCCCC3)C2)CC1", "note": "(centres undefined)", "Potency": "inactive"}
{"smiles": "COCc1cc(C)nc2sc(C(=O)NC3CCCCC3)c(N)c12", "Potency": "inactive"}
{"smiles": "COc1ccc(-c2nnc(SCC(=O)Nc3cccnc3Cl)n2C)cc1", "Potency": "inactive"}
{"smiles": "COCCNC(=O)C1C(=O)Nc2ccccc2C(=O)N1c1ccc2c(c1)OCCO2", "note": "(centres undefined)", "Potency": "inactive"}
{"smiles": "COCC1CCN(C(=O)CCc2nnc(C3(c4ccc(Cl)cc4)CCC3)o2)C1", "note": "(centres undefined)", "Potency": "inactive"}
{"smiles": "CCN(CC)c1ccc2oc(=O)c(C)nc2c1", "Potency": "100 µM (active)"}
{"smiles": "CCOC(=O)c1sc(NC(=O)C2CSC3(C)CCC(=O)N23)nc1C", "note": "(centres undefined)", "Potency": "inactive"}
{"smiles": "CCCC(=O)NC(=S)Nc1ccc(CN2CCOCC2)cc1", "Potency": "inactive"}
{"smiles": "Cc1cc(C)cc(N(CC(=O)NCC2CCCO2)S(=O)(=O)c2c(C)noc2C)c1", "note": "(centres undefined)", "Potency": "inactive"}
{"smiles": "O=C(COc1ccc(S(=O)(=O)N2CCOCC2)cc1Cl)N1CCOCC1", "Potency": "inactive"}
{"smiles": "COCc1[nH][nH]c(=O)c1C=Nc1ccc(F)cc1F", "Potency": "inactive"}
{"smiles": "CCOC(=O)/C(C#N)=C/c1ccc(N2CCCCC2)cc1", "Potency": "79.4 µM (active)"}
{"smiles": "NC(=O)COC(=O)c1sc2cc(F)ccc2c1Cl", "Potency": "inactive"}
{"smiles": "CCn1nc(C)c(CNC(=O)C2CCC(=O)N(Cc3cccc(F)c3)C2)c1C", "note": "(centres undefined)", "Potency": "inactive"}
{"smiles": "CSCCC(NC(N)=O)C(=O)N(C)CC(=O)Nc1ccc(C)cc1", "note": "(centres undefined)", "Potency": "inactive"}
{"smiles": "C=CCN1CN(S(=O)(=O)c2ccc(OC)cc2)c2nc3ccccc3nc21", "Potency": "inactive"}
{"smiles": "O=C(CNC(c1ccccc1)c1ccccc1)Nc1ccc(F)cc1", "Potency": "inactive"}
{"smiles": "CCCN(CC(=O)Nc1ccc(OC)c(OC)c1)CC(=O)Nc1ccc(F)c(F)c1F", "Potency": "inactive"}
{"smiles": "CC1=C/C(=N\\OS(=O)(=O)c2ccccc2)C=CC1=O", "Potency": "inactive"}
{"smiles": "Nc1nnc(SCC(=O)OCc2ccc(Cl)c(Cl)c2)s1", "Potency": "inactive"}
{"smiles": "CCOc1cccc(C(=O)Nc2cnn(Cc3ccccc3)c2)c1", "Potency": "inactive"}
{"smiles": "O=C(Nc1ccccc1)Oc1cccc2cccnc12", "Potency": "inactive"}
{"smiles": "CCOC(=O)/C(C#N)=C\\c1c(C)cc(C)c(COC(C)=O)c1C", "Potency": "inactive"}
{"smiles": "CN(C)C(=O)c1nc2ccc(Cl)cn2c1CNCc1cccc(OC(F)(F)F)c1", "Potency": "inactive"}
{"smiles": "Cc1cc(-c2ccccc2)n2nc(C)c(-c3ccccc3)c2n1", "Potency": "inactive"}
{"smiles": "O=C(O)CCCn1c(=O)c2cccn2c2ccc(F)cc21", "Potency": "inactive"}
{"smiles": "COc1ccc(NC(=O)C(=O)NCC(c2ccco2)N2CCc3ccccc3C2)cc1", "note": "(centres undefined)", "Potency": "inactive"}
{"smiles": "Cc1ccc2c(=O)oc(N(C)C)nc2c1", "Potency": "inactive"}
{"smiles": "CCc1nccn1CCC(=O)N1CCCC(N2CCN(c3ccccc3F)CC2)C1", "note": "(centres undefined)", "Potency": "inactive"}
{"smiles": "COc1ccc(C(=O)Nc2nc(-c3ccc(OC)cc3)c(-c3ccc([N+](=O)[O-])cc3)s2)cc1", "Potency": "112 µM (active)"}
{"smiles": "Cc1cccc(-n2c(O)c(C=Nc3ccccc3N)c(=O)[nH]c2=O)c1", "Potency": "inactive"}
{"smiles": "CCCn1c(C)cc(/C=C(\\C#N)C(=O)OCC(=O)N(C)c2c(N)n(Cc3ccccc3)c(=O)[nH]c2=O)c1C", "Potency": "inactive"}
{"smiles": "O=C(NC1(C(F)(F)F)N=C2SCCN2C1=O)c1ccco1", "note": "(centres undefined)", "Potency": "inactive"}
{"smiles": "CCNC(=O)N1CCN(S(=O)(=O)c2ccc3c(c2)OCCCO3)CC1", "Potency": "inactive"}
{"smiles": "CC(C)CNC(=O)/C=C/C(=O)O", "Potency": "inactive"}
{"smiles": "Cc1cc(OCC(=O)N(C)c2c(N)n(Cc3ccccc3)c(=O)[nH]c2=O)c(C(C)C)cc1Cl", "Potency": "inactive"}
